Cycloheximide cs – counter-screen hit for Shiga toxin inhibitors, cycloheximide; 300,000 tested, 12% active; cell reporter, cycloheximide protein synthesis inhibition counterscreen; max response, %; in the data active means max response mostly above about 13%, no sharp cut-off; inactive means mostly below about 14%; further: read at 38.3 µM for the half of the compounds with a filed dose; 0% is about no effect
Pf growth 96h – P. falciparum growth inhibition at 96 hours. AID 504834. 320,000 tested, 6.9% active. P. falciparum luciferase reporter growth, 96 h. Potency, µM (highest dose often 28.7 µM), inactives show at the top dose activity change, negative = inhibition, usual class: inhibitors; further: potency means the concentration at half of the fitted maximal effect; on the % scale 0 is the no-effect control and ±100 the full control effect
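Readout is luminescence from an integrated firefly luciferase in P. falciparum. Red cells, 2% hematocrit and 0.05% parasitemia final, were cultured with compound through two parasite generations (96 hours) at 37 C, 5% CO2.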
Shiga inhibitor – inhibitors of Shiga toxin in Vero cells | Vero cells, Shiga toxin protein synthesis inhibition reporter | inhibition, % at 38.7 µM | 290,000 tested, 9.2% active; in the data active means inhibition mostly above about 28%, no sharp cut-off; inactive means mostly below about 43%; further: 0% is about no effect
Marburg entry inh – blocks Marburg virus binding to or entry into cells | Marburg virus pseudotyped entry inhibition, cell reporter | Potency, µM (doses to about 37.8 µM), inactives show top-dose activity change, negative = inhibition, usual class: inhibitors | 300,000 tested, 1.8% active; calls by dose curve; tested in HEK293 cells; further: potency means the concentration at half of the fitted maximal effect; on the % scale 0 is the no-effect control and ±100 the full control effect
Lassa entry inh – inhibitors of Lassa virus binding or cell entry. Lassa virus pseudotype entry inhibition, cell reporter. Potency, µM (highest dose often 37.9 µM), inactives show top-dose activity change, negative = inhibition, actives largely listed as inhibitors. 300,000 tested, 1.2% active; calls by dose curve; tested in HEK293 cells; further: potency means the concentration at half of the fitted maximal effect; on the % scale 0 is the no-effect control and ±100 the full control effect; nearly all actives have a fitted effect of over 50% in size
Pf growth 48h – inhibits P. falciparum growth in the first generation, 48 h; P. falciparum luciferase growth in erythrocytes, 48 h; 310,000 tested, 5.9% active; Potency, µM (series often up to 28.7 µM), for the others: at the top dose activity change, negative = inhibition, most hits filed as inhibitors; further: potency means the concentration at half of the fitted maximal effect; on the % scale 0 is the no-effect control and ±100 the full control effect
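Compounds are pin-transferred into medium, infected erythrocytes (2% hematocrit, 0.1% parasitemia final) are added, and plates sit one parasite generation at 37 C in 5% CO2. Detection reagent is then added and luminescence measured.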
Starred values were filed as active, the others as inactive; i = inactive; u = inconclusive; x = no result given; [ ] = remark or other dose. Rows were chosen to be rich in hits. Some 19% of all compounds tested hit in one or more screens of this group. Unless noted, the call rests on the fitted dose curve; in most records, active means well fitted inhibition curve with a large enough effect; inconclusive means small, poorly fitted or top-dose-only effect, or another doubt; inactive means no such curve, though single readings can be large or run the other way.

SMILES	Cycloheximide cs	Pf growth 96h	Shiga inhibitor	Marburg entry inh	Lassa entry inh	Pf growth 48h
COc1ccc(C(=O)Nc2cc(OC)cc(OC)c2)cc1	40*	x	65*	-11%	-18%	90%
CC(C)(C)NC(=O)Cn1nnc(-c2cccs2)n1	31*	-7%	30*	-14%	14%	54%
Cc1ccc(NC(=O)c2oc3ccc(S(=O)(=O)N4CCC5(CC4)OCCO5)cc3c2C)cc1Cl	x	x	x	x	4%[46.1 µM]	x
COc1c(Cl)cnn(-c2ccc(C)cc2)c1=O	25*	-8%	66*	-25%	-1%	u
CCOc1ccc(Nc2cc3n(c(=O)n2)CCc2cc(OC)c(OC)cc2-3)cc1	-3	u	-7	-25%	11µM*	u
COc1ccc(C(=O)Nc2ccccc2C(=O)Nc2ccccn2)cc1	26*	-6%	x	-27%[46.1 µM]	u	28%
CC1CCCCN1S(=O)(=O)c1ccc(N(C(=O)c2cnccn2)C(C(=O)NC2CCCCC2)c2cccs2)cc1 (configuration not stated)	-1	8.3µM*	-13	u	u	12µM*
COc1ccc(NC(=O)NCc2ccncc2)cc1	-1	228%	-22	-13%	-6%	47%
O=C(O)Cc1ccccc1	-4	x	13	x	x	x
O=C(Nc1cccnc1Cl)c1cccs1	-1	1%	30	-2%[46.1 µM]	11%[46.1 µM]	24%
CCN(Cc1ccccc1)CC(O)COC(c1ccc(OC)cc1)c1ccc(OC)cc1 (configuration not stated)	-6	9.3µM*	-13	u	u	15µM*
CCc1nc2oc3ccccc3c(=O)c2c(=O)n1-c1ccccc1	44*	x	65*	5%	u	205%
Cc1cccc(NC(=O)CSc2ncnc3sc(C)c(C)c23)n1	-2	-27%	-7	-5%	-17%	-5%
CC(=O)N(c1c(C)n(C)n(-c2ccccc2)c1=O)C1(C(=O)NC2CCCC2)CCCCC1	-3	u	-22	-1%	u	3%
Fc1c(F)c(-n2nnc3ccccc32)c(F)c(F)c1Cl	-6	32%	-22	9%	6%	7%
Cc1cc(N2CCN(Cc3nc(-c4ccc(Cl)cc4)oc3C)CC2)cc(C)n1	-2	u	-25	4µM*	u	u
COc1ccccc1OCC(=O)Nc1cc(Cl)ccc1Oc1ccccc1	-1	31%	-7	1%	12%	-76%
O=C(c1cc(-c2ccc(F)cc2)on1)N1CCCc2ccccc21	46*	u	64*	x	x	76%
CCCCCC(=O)Nc1nc(C)c(-c2csc(Nc3cc(Cl)ccc3OC)n2)s1	16	3.7µM*	-12	x	x	7.4µM*
COc1ccc(-c2nn(-c3ccccc3)cc2/C=C/C(=O)NCCCn2ccnc2)cc1OC	-6	10µM*	-5	u	u	12µM*
CC/C(=N\NC(=O)c1ccncc1)C12CC3CC(CC(C3)C1)C2	-2	-16%	22	0%	11%	x
COc1ccc(Cl)cc1N(CC(=O)Nc1ccc2c(c1)OCO2)S(C)(=O)=O	-2	u	4	u	9%	-1%
CC(=O)Nc1ccc(NC(=O)C(C)OC(=O)CC23CC4CC(CC(Br)(C4)C2)C3)cc1 (configuration not stated)	x	x	x	12%[46.1 µM]	0%[46.1 µM]	x
COC(=O)CCC(=O)N1CCC(CCC(=O)NCc2ccc(F)cc2)CC1	-2	5.2µM*	-8	x	x	-6%
Cc1ccc2c(c1)N(C(=O)c1ccco1)C(C)(C)c1ssc(=S)c1-2	-3	5.2µM*	-13	-20%	2%	x
SMILES	Cycloheximide cs	Pf growth 96h	Shiga inhibitor	Marburg entry inh	Lassa entry inh	Pf growth 48h
CCC(C(=O)N1CCOCC1)n1nc(C)n2c(cc3cc(C)ccc32)c1=O (configuration not stated)	1	60%	-4	30%[46.1 µM]	0%[46.1 µM]	9%
COc1ccc(CN2C(=O)CC(=O)NC2=O)cc1	-10	4.1µM*	-15	6%	-29%	1%
CC(C)(C)C(=O)N1CCN(c2ccc(NC(=O)c3ccc([N+](=O)[O-])o3)cc2)CC1	52*	7.4µM*	39*	u	u	u
CCCCCCSc1nnc2[nH]c(=O)cc(N)n12	-1	5.2µM*	-1	5%	0%	u
COc1ccc(CN(C)CC(O)COC(c2ccccc2)c2ccccc2)c(OC)c1OC (configuration not stated)	-4	u	-7	u	u	10µM*
c1ccc2oc(-c3ccn[nH]3)cc2c1	39*	83%	90*	u	u	111%
COC(=O)c1c(NC(=O)C2CCC2)sc(C(=O)N(C)C)c1C	-1	u	-7	-2%	-2%	12%
C/C(=N\NC(=O)c1cccc([N+](=O)[O-])c1)c1cccs1	13	36%	39*	7%[46.1 µM]	12%	64%
CCO[C@H]1OC(C(=O)NCc2ccccc2)=C[C@@H](c2cn(C(C)=O)c3ccccc23)[C@@H]1CCCO	2	u	-7	x	x	u
Cc1ccc(NS(=O)(=O)c2ccc(NC(=O)c3ccc(Br)o3)cc2)c(C)c1	-2	-19%	21	u	u	u
CCCCN(C)CCCNC(=O)CN1C(=O)COc2ccc(S(=O)(=O)N3CCOCC3)cc21	-2	22%	-6	-4%[46.1 µM]	-2%[46.1 µM]	u
CC[C@@]12C(=O)N(c3ccc(C)cc3)C(=O)N1[C@H](c1ccc(OC)cc1)[C@@H]1C(=O)N(C(C)(C)C)C(=O)[C@@H]12	10	u	12	x	x	u
COc1ccccc1Nc1nc(N)nc(CN2CCOCC2)n1	-2	9%	3	x	x	x
CCC(=O)Nc1ccc(OCC2CCCO2)cc1 (configuration not stated)	9	12µM*	5	x	x	41%
CCC(C)(C)NC(=O)COc1ccc(C(=O)c2ccccc2)cc1	22*	-12%	54	x	x	-17%
C[C@H](NC(=O)c1ccc(Cl)c(S(=O)(=O)N2CCOCC2)c1)c1nc2ccccc2[nH]1	x	3.3µM*	x	x	x	u
COc1ccc(S(=O)(=O)N2CCN(Cc3cccs3)CC2)cc1OC	x	x	x	-20%	-21%	x
CCOC(=O)Cc1csc(NC(=O)COc2c(C)cccc2C)n1	2	76%	-12	x	x	9%
Cc1ccc(NC(=O)CN(C)S(=O)(=O)c2ccc3c(c2)n(C)c(=O)c(=O)n3C)cc1	-1	12µM*	-3	x	x	u
O=C(Nc1ccc(S(=O)(=O)N2CCCC2)cc1)C1CCCCC1	-3	29%	1	15%[46.1 µM]	-28%[46.1 µM]	13%
N#Cc1ccccc1OCC(=O)NC(=O)NCc1ccccc1	8	-29%	21	-2%[46.1 µM]	14%[46.1 µM]	0%
